Screens (PubChem)
Pol beta inh: qHTS Assay for Inhibitors of DNA Polymerase Beta; Pol beta primer extension/strand displacement, fluorescence kinetic; Potency, µM (series often up to 114 µM), inactives show top-dose activity change, negative = inhibition, hits mostly inhibitors; 340,000 tested, 1.3% active; note: potency is the fitted concentration of half-maximal effect; % is set by controls: 0 for no effect and ±100 for the full control effect
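Kinetic readout of DNA synthesis with strand displacement by Pol beta. Compound and 10 nM enzyme sit 15 min at room temperature; 50 nM substrate starts the reaction, read immediately and at 10 min.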
POLI inh: qHTS for Inhibitors of Polymerase Iota; Potency, µM (titrated, usually from 115 µM), for inactives: top-dose activity, negative = inhibition, most hits filed as inhibitors; 390,000 tested, 1% active; Pol iota fluorescent replication assay, 10 min; AID 588590, 2011; note: potency is the fitted concentration of half-maximal effect
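Pol iota at 10 nM preincubated 15 min with compounds at room temperature; reaction started with fluorescent substrate, 50 nM final. Fluorescence read kinetically at 0 and 10 min; buffer-only wells as negative control.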
TDP1 inh: qHTS Assay for Inhibitors of Tyrosyl-DNA Phosphodiesterase (TDP1). Tyrosyl-DNA phosphodiesterase 1 (Homo sapiens), Q9NUW8. Potency, µM (top dose mostly 130 µM), for inactives: at the top dose activity change, negative = inhibition, usual class: inhibitors. AID 485290, 2010. recombinant TDP1, AlphaScreen DNA substrate cleavage. 350,000 tested, 0.28% active; note: potency is the fitted concentration of half-maximal effect; % is set by controls: 0 for no effect and ±100 for the full control effect; nearly all actives have a fitted effect of over 40% in size
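E. coli-derived human Tdp1, 1 nM final. Cpd preinc 15 min RT; substrate 15 nM final, 5 min RT; AS bead mix 10 ug/ml final, 10 min RT. Signal loss = tyrosine-FITC cleavage. No-enzyme wells = max signal.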
Pol kappa inh-1: qHTS for Inhibitors of Polymerase Kappa; DNA polymerase kappa (Homo sapiens), Q9UBT6; purified Pol kappa, fluorescent DNA synthesis assay, 10 min; Potency, µM (titrated, usually from 107 µM), for the others: at the highest dose activity, negative = inhibition, usual class: inhibitors; 400,000 tested, 0.53% active; AID 588579, 2011; note: potency is the fitted concentration of half-maximal effect; % is set by controls: 0 for no effect and ±100 for the full control effect
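50 nM final substrate added after 15 min RT preincubation of 10 nM Pol kappa with compound; fluorescence read at 0 and 10 min.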
Pol eta inh-1: qHTS for Inhibitors of Polymerase Eta | DNA polymerase eta (Homo sapiens), Q9Y253 | recombinant Pol eta, fluorescent DNA replication assay | Potency, µM (top dose mostly 114 µM), for inactives: top-dose activity change, negative = inhibition, hits mostly inhibitors | 390,000 tested, 1.2% active | AID 588591, 2011; note: potency is the fitted concentration of half-maximal effect; % is set by controls: 0 for no effect and ±100 for the full control effect
Target sequence (Q9Y253 whole entry, looked up): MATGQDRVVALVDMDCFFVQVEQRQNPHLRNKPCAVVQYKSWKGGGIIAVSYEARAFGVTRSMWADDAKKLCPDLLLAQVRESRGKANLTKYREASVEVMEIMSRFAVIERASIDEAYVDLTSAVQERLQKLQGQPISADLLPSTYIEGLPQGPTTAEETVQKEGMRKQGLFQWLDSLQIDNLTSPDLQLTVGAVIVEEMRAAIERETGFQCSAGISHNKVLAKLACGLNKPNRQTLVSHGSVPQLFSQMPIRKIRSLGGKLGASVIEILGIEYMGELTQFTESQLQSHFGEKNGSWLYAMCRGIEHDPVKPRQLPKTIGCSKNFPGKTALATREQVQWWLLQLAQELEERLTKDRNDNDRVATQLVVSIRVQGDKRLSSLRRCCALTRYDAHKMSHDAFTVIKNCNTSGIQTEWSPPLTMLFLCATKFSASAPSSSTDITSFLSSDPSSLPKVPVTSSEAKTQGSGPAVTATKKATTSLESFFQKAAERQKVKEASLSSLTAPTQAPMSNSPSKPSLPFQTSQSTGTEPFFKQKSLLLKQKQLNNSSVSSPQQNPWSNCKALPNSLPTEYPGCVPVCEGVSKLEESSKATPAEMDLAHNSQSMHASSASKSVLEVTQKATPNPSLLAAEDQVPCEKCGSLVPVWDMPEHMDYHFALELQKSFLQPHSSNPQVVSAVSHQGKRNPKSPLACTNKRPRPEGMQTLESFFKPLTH
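Fluorescent replication assay: 50 nM final substrate added after a 15 min room-temperature compound preincubation with 10 nM enzyme. Signal taken at 0 min and again at 10 min.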
BAZ2B inh: qHTS Assay for Inhibitors of BAZ2B: Hit Validation | Potency, µM, actives largely listed as inhibitors | AID 588809, 2011 | AlphaScreen BAZ2B / biotin-H3K14Ac peptide displacement | 25 tested, 100% active | shares compounds with Pol kappa inh-1; calls by dose curve
AlphaScreen ctr: qHTS Assay for Inhibitors of BAZ2B: Hit Validation in AlphaScreen Counterscreen | Potency, µM (doses to about 57.1 µM), for inactives: top-dose activity change, negative = inhibition, hits mostly inhibitors | AID 588859, 2011 | AlphaScreen biotin-His6 peptide bead counterscreen, signal decrease | 25 tested, under 10 active | shares compounds with Pol kappa inh-1;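 active = clear concentration-dependent signal drop in the bead assay lacking the target, so a primary-screen artifact; inconclusive = weak, partial or single-dose response; inactive = no response, so a real primary hit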
TbPGK inh: qHTS for inhibitors of Phosphogylcerate Kinase: Hit Validation Screen | shares compounds with Pol kappa inh-1 | TbPGK coupled GAPDH assay, Kinase-Glo luminescence | Potency, µM (top dose mostly 57.5 µM), for the others: at the highest dose activity change, negative = inhibition, hits mostly inhibitors | 500 tested, 79% active; note: potency is the fitted concentration of half-maximal effect; % is set by controls: 0 for no effect and ±100 for the full control effect; nearly all actives have a fitted effect of over 65% in size
Pol iota confirm: qHTS for Inhibitors of Polymerase Iota: Confirmatory Assay for Cherry-picked Compounds. shares compounds with Pol kappa inh-1. Pol iota primer extension, TAMRA/BHQ fluorescence. Potency, µM, actives largely listed as inhibitors. 1,500 tested, 77% active. AID 720496, 2013; note: potency is the fitted concentration of half-maximal effect
Pol kappa inh-2: qHTS for Inhibitors of Polymerase Kappa: Confirmatory Assay for Cherry-picked Compounds; shares compounds with Pol eta inh-1; 920 tested, 76% active; purified Pol-kappa, fluorescent strand-displacement substrate; AID 720501, 2013; Potency, µM, hits mostly inhibitors; note: potency is the fitted concentration of half-maximal effect
Pol eta inh-2: qHTS for Inhibitors of Polymerase Eta: Confirmatory Assay for Cherry-picked Compounds; shares compounds with Pol eta inh-1; Pol eta primer extension, TAMRA/BHQ fluorescence, 10 min; Potency, µM, most hits filed as inhibitors; 2,600 tested, 64% active; note: potency is the fitted concentration of half-maximal effect
Active calls of the source: *; i = inactive; ? = inconclusive; / = not tested or not shown; ! = a repeat was not active; [ ] = remark or other dose. Only some compounds are listed: those with a hit (about 2.4% of all), similar ones and a draw of the others. Unless noted, calls come from the whole dose curve; as a rule, active = well fitted curve in the direction sought with a large enough effect; inconclusive = small, poorly fitted or top-dose-only effect, or another doubt; inactive = no such curve, though single readings can be large; an effect the other way counts as inactive or inconclusive.

SMILES	Pol beta inh	POLI inh	TDP1 inh	Pol kappa inh-1	Pol eta inh-1	others
CC(c1nccs1)N(C)C(=O)c1cn(Cc2cccc3ccccc23)nn1 (stereo not drawn)	-1.1%	38.0%	4.0%	-7.7%	-3.5%
CC(=O)N1CCN(c2ccc(OCC3CO[C@@](Cn4ccnc4)(c4ccc(Cl)cc4Cl)O3)cc2)CC1 (stereo partly drawn)	/	/	17.5%[56.1 µM]	-4.1%[60.1 µM]	/
CC1=NNC(=O)C1Br (stereo not drawn)	/	28.2µM*	/	-12.7%	-4.8%
O=C(c1ccc2nc(-c3ccco3)c(-c3ccco3)nc2c1)N1CCC2(CC1)OCCO2	20µM*	?	/	?	15.8µM*
COc1nc(C)nc(Cl)c1NC1=NCCN1	1.7%[57.1 µM]	-25.5%	-0.2%	0.5%[60.1 µM]	-2.7%
CCCNC(=O)c1ccc2c(=O)n3c(-c4ccc(C)cc4)csc3nc2c1	-5.2%	?	3.8%	-13.9%	4.0%	BAZ2B inh=4.47*;AlphaScreen ctr=12.6µM*
NC(Cc1ccc(Oc2cc(I)c(O)c(I)c2)c(I)c1)C(=O)O (stereo not drawn)	/	/	/	7.08µM*	/
O=C1NC(=S)NC(=O)C1=Cc1ccc2c(c1)CCN2CCCCl	?	?	/	10µM*	2µM*	TbPGK inh=2.31µM*
COc1ccc(C(=O)N2CCC3(CC2)OCCO3)cc1	?	14.2%	/	-12.0%	1.7%
CC(C)N1C(=O)/C(=C/C=C/c2ccco2)C(=O)N(Cc2ccco2)C1=O	22.4µM*	?	5.7%	22.4µM*	2.51µM*	Pol iota confirm=18.9*;Pol eta inh-2=9.53*
CNCCc1ccc(O)c(O)c1	-0.5%[57.1 µM]	89.1µM*	9.0%[56.1 µM]	?	-5.8%[57.1 µM]
CC(C)C[C@H](NC(=O)[C@H](Cc1ccccc1)NC(=O)CNC(=O)[C@H](C)NC(=O)[C@@H](N)Cc1ccc(O)cc1)C(=O)O	/	/	8.5%	7.3%[19.4 µM]	/
CN(C)c1ccc(/C=C/C=C/c2sc3ccccc3[n+]2C)cc1	?	?	-2.7%	-28.5%	-31.1%
CCN(CC)c1ccc(/C=C2\C(=O)NC(=O)N(CC3CCCO3)C2=O)cc1 (stereo not drawn)	21.7%	-2.5%	3.1%	-10.5%	2.0%
CN(C)[C@@H]1C(=O)C(C(N)=O)=C(O)[C@@]2(O)C(=O)C3=C(O)c4c(O)cccc4[C@@](C)(O)[C@H]3[C@H](O)[C@@H]12	2.82µM*	?	/	2.82µM*	3.98µM*	Pol iota confirm=9.47*;Pol kappa inh-2=8.44*;Pol eta inh-2=26.9*
O=C(O)c1cccc2c1NC(C(=O)O)C1CC(Sc3ccccc3[N+](=O)[O-])C(Cl)C21 (stereo not drawn)	2.82µM*	3.98µM*	/	8.91µM*	3.16µM*	TbPGK inh=13µM*
CCN1/C(=C\C=C\C2=[N+](CC)c3ccccc3C2(C)C)C(C)(C)c2ccccc21	25.1µM*	/	7.6%	17.8µM*	i
CC1CCN(C(=O)c2ncn(C)c2C(=O)N2CCC(C)CC2)CC1	/	?	-1.2%	12.4%	-10.2%
COC12C(COC(N)=O)C3=C(C(=O)C(C)=C(N)C3=O)N1CC1C2N1C (stereo not drawn)	-19.3%	?	?	-34.9%	50.1µM*	Pol iota confirm=37.7*
CCC(Cl)[N+](=O)[O-] (stereo not drawn)	/	/	13.2%	/	/
COc1cc2c(cc1OC)-c1c(OC)c(OC)cc3c1C(C2)N(C)CC3 (stereo not drawn)	-1.8%	11.2µM*	2.1%	-21.9%	-24.1%
O=C1NC(=O)N(CCc2ccc(F)cc2)C(=O)/C1=C/c1cccs1	?	22.4µM*	0.0%	-18.6%	-19.2%
CN(C)c1ccc(/C=C2/C(=O)NC(=O)N(Cc3ccco3)C2=O)cc1	?	15.8µM*	28.2µM*	35.5µM*	6.31µM*	Pol iota confirm=67*;Pol kappa inh-2=29.9*;Pol eta inh-2=37.9*
O=c1[nH]c(=S)[nH]c(O)c1/C=C1/C=c2ccccc2=N1	-13.2%	28.2µM*	/	-28.5%	?
CCOC(=O)N1CC(C)N(/[N+]([O-])=N/Oc2ccc([N+](=O)[O-])cc2[N+](=O)[O-])CC1C (stereo not drawn)	/	?	11.5%	-7.4%	/
SMILES	Pol beta inh	POLI inh	TDP1 inh	Pol kappa inh-1	Pol eta inh-1	others
OC[P+](CO)(CO)CO	/	/	-3.7%	/	/
CC[n+]1c(/C=C/C=C/c2ccc(N(C)C)cc2)sc2ccccc21	-0.6%	76.2%	2.7%	-32.1%	?	TbPGK inh=?
CN1CC[C@@]2(C)c3cc(O)ccc3N(C)C12 (stereo partly drawn)	-7.6%[57.1 µM]	28.2µM*!	-3.6%[56.1 µM]	-4.6%[60.1 µM]	?
C[C@H](CCC(=O)O)[C@H]1CC[C@@H]2[C@H]3[C@@H](CC[C@@]21C)[C@]1(C)CC[C@H](O)C[C@@H]1C[C@@H]3O	/	/	6.5%[56.1 µM]	-5.6%[12 µM]	/
COc1ccccc1-c1nn2c(=O)cc(CN3CCN(C(=O)Nc4ccc(C)cc4Cl)CC3)nc2s1	-24.5%	33.7%	8.1%	-3.4%[60.1 µM]	-21.3%
C=CCSC1=N/C(=C\c2cc(OC)c3c(c2)OCO3)C(=O)S1	22.4µM*	?	-6.2%	-20.8%	?
CN(C)c1ccc(/C=C2\C(=O)NC(=O)N(CCc3ccc(F)cc3)C2=O)cc1	2.7%	?	-1.9%	-6.9%	-1.7%
